Data reported in the supplement of paper PMC9942566.
± gives the standard deviation of the averaged measurements.

These molecules were tested on Serratia marcescens K904 PosmB-luxCDABE reporter (pMQ747) (assay: PosmB-lux reporter fold induction (RLU/OD600 relative to no-compound control), highest over Biolog concentrations; higher = stronger Rcs reporter activation). Details: Biolog plate: PM15; well positions: G5-8; wild type K904; 4 h.
Method: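 Serratia marcescens K904 (wild type) or its isogenic ΔrcsB mutant, carrying the Rcs-dependent PosmB-luxCDABE reporter plasmid pMQ747, was grown in LB at OD600 0.1 in Biolog Phenotype MicroArray plates PM11-20 for 4 h at 30-32°C. Each compound is present at 3-4 proprietary concentrations (not stated); per the Fig. S1 legend the value given is the highest fold over those wells. Three independent trials.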

Structure (SMILES) | PosmB-lux reporter fold induction
[N-]=[N+]=[N-] [Sodium azide] | 34 ± 10

Same assay, conditions: Biolog plate: PM18; well positions: F1-4; wild type K904; 4 h

Structure (SMILES) | PosmB-lux reporter fold induction
NNC(N)=O [semicarbazide] | 3.39 ± 0.38
